The values below come from PubChem BioAssay (EPA / NIEHS).

The AC50 is the concentration at which the activity in the assay is half-maximal.

Assay [1] concerns the target Cellular tumor antigen p53 (Homo sapiens) (UniProt P04637). In words: TOX21_p53_BLA_p4_ratio: Tox21 HCT-116 p53 Agonism Beta-lactamase Assay, Ratio, Phase 4 (AID 2283601). The gist of the method: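 Signal is the blue/green (460nm/530nm) ratio of cleaved versus uncleaved CCF4-AM substrate, read after 2 h substrate loading. Cells were HCT116 carrying the p53-responsive beta-lactamase reporter, dosed 16 h at 37C, 5% CO2; CellTiter-Glo measured in parallel.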

Assay [2] can be described thus: Tanguay_ZF_120hpf_MORT_legacy: (Legacy) Oregon State University Tanguay Lab 120 Hour Post-fertilization zebrafish Assay for Mortality (AID 2283633). The gist of the method: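 5D WT zebrafish, chorion removed 4 hpf; 1 embryo/well from 6 hpf; static exposure to 120 hpf, 28C, dark, sealed. Final DMSO 0.64%. Readout: binary mortality, brightfield, 24 + 120 hpf; DMSO as negative control.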

The nature of assay [3]: Tanguay_ZF_120hpf_YSE_legacy: (Legacy) Oregon State University Tanguay Lab 120 Hour Post-fertilization zebrafish Assay for Yolk Sac Edema (AID 2283634).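 For AC50: actives raise the incidence of yolk sac edema above the DMSO baseline.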 The gist of the method:
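Dechorionate (pronase, 4 hpf) → place one 6 hpf embryo per well → static compound exposure, sealed and foil-covered, 28C, to 120 hpf → record yolk sac edema as present or absent. Final DMSO 0.64%.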

Assay [4] is described as follows: Tanguay_ZF_120hpf_AXIS_legacy: (Legacy) Oregon State University Tanguay Lab 120 Hour Post-fertilization zebrafish Assay for Body Axis Malformation (AID 2283635).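 For AC50: potency for an increased fraction of larvae scored with body axis malformation.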 The gist of the method:
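Chorion is removed with pronase at 4 hpf, then single 6 hpf embryos are dosed (final DMSO 0.64%) and held statically at 28C in sealed, foil-covered plates. At 120 hpf body axis malformation is recorded as present or absent.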

Assay [5] can be described thus: Tanguay_ZF_120hpf_EYE_legacy: (Legacy) Oregon State University Tanguay Lab 120 Hour Post-fertilization zebrafish Assay for Eye Malformation (AID 2283636). The gist of the method: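 Read-out is binary presence or absence of eye malformation, scored by brightfield microscopy at 120 hpf. Single larvae were exposed from 6 hpf in embryo medium containing 0.64% DMSO, with DMSO as baseline.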

Assay [6] in a line: Tanguay_ZF_120hpf_SNOU_legacy: (Legacy) Oregon State University Tanguay Lab 120 Hour Post-fertilization zebrafish Assay for Snout Malformation (AID 2283637). The gist of the method:
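Snout malformation read as a yes/no call on brightfield images of 120 hpf larvae (Tropical 5D strain). Static exposure began at 6 hpf on dechorionated embryos in 0.64% DMSO, with gain of signal analysed versus DMSO controls.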

Assay [7] is described as follows: Tanguay_ZF_120hpf_JAW_legacy: (Legacy) Oregon State University Tanguay Lab 120 Hour Post-fertilization zebrafish Assay for Jaw Malformation (AID 2283638). An outline of the steps: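 Steps: dechorionate 4 hpf embryos (pronase); plate 1/well at 6 hpf; add test chemical, 0.64% DMSO final; seal, cover, hold at 28C statically to 120 hpf; score jaw defect presence/absence microscopically. Dead embryos not scored.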

A short description of assay [8]: Tanguay_ZF_120hpf_OTIC_legacy: (Legacy) Oregon State University Tanguay Lab 120 Hour Post-fertilization zebrafish Assay for Otic Vesicle Malformation (AID 2283639). The gist of the method: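 Otic vesicle malformation is read as a yes/no morphology call at 120 hpf. Exposure is static at 28C with 0.64% (vol/vol) DMSO; embryos that die are excluded from non-mortality endpoints.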

Assay [9] in a line: Tanguay_ZF_120hpf_PE_legacy: (Legacy) Oregon State University Tanguay Lab 120 Hour Post-fertilization zebrafish Assay for Pericardial Edema (AID 2283640). The gist of the method: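 Embryos from wild-type 5D adults were staged, then dosed in 0.64% DMSO. They were kept sealed in the dark at 28C until 120 hpf. Pericardial edema was then recorded as present or absent.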
A short description of assay [10]: Tanguay_ZF_120hpf_BRAI_legacy: (Legacy) Oregon State University Tanguay Lab 120 Hour Post-fertilization zebrafish Assay for Brain Malformation (AID 2283641). An outline of the steps: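 Wild-type 5D larvae, static waterborne exposure to 120 hpf, 28C, 0.64% v/v DMSO. Brightfield scoring of brain defects, binary; dead embryos excluded. Positive ctrl 5uM trimethyltin chloride.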

A short description of assay [11]: Tanguay_ZF_120hpf_SOMI_legacy: (Legacy) Oregon State University Tanguay Lab 120 Hour Post-fertilization zebrafish Assay for Somite Malformation (AID 2283647). An outline of the steps: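 Read-out: presence or absence of somite malformation in 120 hpf larvae, gain-of-signal relative to DMSO baseline. Embryos lacked chorion (pronase, 4 hpf) and were exposed statically from 6 hpf at 28C; dead larvae not scored.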

Assay [12] can be described thus: Tanguay_ZF_120hpf_PFIN_legacy: (Legacy) Oregon State University Tanguay Lab 120 Hour Post-fertilization zebrafish Assay for Pectoral Fin Malformation (AID 2283648).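 Note: each larva judged yes or no for fin defect by brightfield with dead larvae skipped.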 An outline of the steps:
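5D WT zebrafish; pronase dechorionation 4 hpf; 1 embryo/well at 6 hpf; static exposure to 120 hpf, 28C, sealed, foil-covered; final DMSO 0.64% v/v; 5 uM trimethyltin chloride positive control; fin defect scored yes/no.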

Assay [13] can be described thus: Tanguay_ZF_120hpf_CFIN_legacy: (Legacy) Oregon State University Tanguay Lab 120 Hour Post-fertilization zebrafish Assay for Caudal Fin Malformation (AID 2283649). The gist of the method: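 Binary presence or absence of caudal fin malformation at 120 hpf, read by brightfield microscopy, with DMSO as baseline. Larvae came from 5D wild-type embryos exposed statically from 6 hpf at 28C after pronase dechorionation.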

Assay [14] is described as follows: Tanguay_ZF_120hpf_PIG_legacy: (Legacy) Oregon State University Tanguay Lab 120 Hour Post-fertilization zebrafish Assay for Pigmentation Malformation (AID 2283650). The gist of the method:
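Pronase dechorionation at 4 hpf; embryos plated at 6 hpf, one per well; static exposure, sealed and foil-covered, 28C, to 120 hpf; pigmentation read by brightfield, binary; DMSO 0.64% baseline, 5uM trimethyltin chloride positive control.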

Assay [15] can be described thus: Tanguay_ZF_120hpf_CIRC_legacy: (Legacy) Oregon State University Tanguay Lab 120 Hour Post-fertilization zebrafish Assay for Circulatory Malformation (AID 2283651). An outline of the steps:
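Using wild-type Tropical 5D zebrafish, we exposed dechorionated embryos from 6 to 120 hpf in embryo medium with 0.64% DMSO. Circulatory defects were scored as present or absent; 5uM trimethyltin chloride served as positive control.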

Assay [16] can be described thus: Tanguay_ZF_120hpf_SWIM_legacy: (Legacy) Oregon State University Tanguay Lab 120 Hour Post-fertilization zebrafish Assay for Swim Bladder Malformation (AID 2283654).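 Note: swim bladder malformation in each larva scored yes or no under brightfield.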 The gist of the method:
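Embryos lacking chorions were exposed individually and statically to test chemical from 6 to 120 hpf at 28C, with 0.64% DMSO as vehicle. At 120 hpf, swim bladder malformation was recorded as present or absent by brightfield microscopy.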

The nature of assay [17]: Tanguay_ZF_120hpf_TRUN_legacy: (Legacy) Oregon State University Tanguay Lab 120 Hour Post-fertilization zebrafish Assay for Truncated Body (AID 2283655). An outline of the steps: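 Truncated body is recorded as a binary endpoint at 120 hpf by brightfield imaging of wild-type 5D larvae. Exposure runs statically from 6 hpf at 28C with 0.64% DMSO; embryos dying earlier are not scored.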

The nature of assay [18]: Tanguay_ZF_120hpf_NC_legacy: (Legacy) Oregon State University Tanguay Lab 120 Hour Post-fertilization zebrafish Assay for Notochord and Tail Malformation (AID 2283656). An outline of the steps:
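Dechorionated 5D zebrafish, 1/well from 6 hpf; static exposure to 120 hpf, 28C, sealed, dark; final DMSO 0.64% v/v. NC scored binary (present/absent); dead embryos not scored. Fit vs DMSO baseline, gain direction.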

Read-out in assay [19]: solute carrier (SLC22A6), SLC22A6 (gene 9356)
In words: LTEA_HepaRG_SLC22A6: Life Technologies and Expression Analysis (LTEA) Assay for solute carrier (SLC22A6) using HepaRG (AID 2283653; active = hit-call score of the fitted dose curve at least 0.9, where 1 is the maximum; inactive = score below 0.9). The conditions noted are these: mRNA level, 48 h; actives raise or lower the signal. An outline of the steps: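 Read-out is SLC22A6 transcript level by qRT-PCR, normalised to three housekeeping genes and fitted for gain or loss relative to 0.5% DMSO vehicle. Human HepaRG cells received chemicals at up to 100 uM for 48 h.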

Results filed as inconclusive are left out. Active and inactive are the calls of the source. Rule for the calls, unless noted: active = hit-call score of the fitted dose curve at least 0.9, where 1 is the maximum; inconclusive = response in the unintended direction; inactive = score below 0.9.

Sequence of Cellular tumor antigen p53 (Homo sapiens) (P04637 whole entry, looked up): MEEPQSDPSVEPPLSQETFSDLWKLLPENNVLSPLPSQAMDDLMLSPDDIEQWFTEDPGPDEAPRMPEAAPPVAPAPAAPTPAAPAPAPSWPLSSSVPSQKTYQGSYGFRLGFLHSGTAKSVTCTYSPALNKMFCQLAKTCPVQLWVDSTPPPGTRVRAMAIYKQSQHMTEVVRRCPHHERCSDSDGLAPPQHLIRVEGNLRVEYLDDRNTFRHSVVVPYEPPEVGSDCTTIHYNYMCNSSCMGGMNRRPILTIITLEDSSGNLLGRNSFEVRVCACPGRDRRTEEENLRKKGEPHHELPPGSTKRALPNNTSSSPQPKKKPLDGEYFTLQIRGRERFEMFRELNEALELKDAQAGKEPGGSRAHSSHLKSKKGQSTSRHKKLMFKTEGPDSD

In the case of `N#Cc1c(Cl)cccc1Cl`, the outcome in assay [1], in assay [2], in assay [3], in [4], in assay [5] and in assay [6] was inactive. The result in [7], in assay [8], in assay [9], in assay [10], in assay [11] and in [12] was inactive. Further, the molecule was called inactive in assay [13], in assay [14], in [15], in assay [16], in assay [17] and in assay [18].
On to `CC1(C)C(C(=O)OC(C#N)c2cccc(Oc3ccccc3)c2)C1(C)C` (configuration not stated), for which the result in assay [1], in assay [2], in assay [3], in [4], in [5] and in assay [6] was inactive. The result in [7], in assay [8], in assay [9], in assay [10], in assay [11] and in assay [12] was inactive. The molecule was called inactive in [13], in assay [14], in [15], in [16], in [17] and in assay [18].
For the molecule `CCOP(=S)(OCC)Oc1nc(Cl)n(C(C)C)n1`, the result in assay [1], in assay [2], in [5], in assay [6], in assay [7] and in assay [9] was inactive. The call in [10], in assay [11], in assay [12], in assay [13], in [14] and in assay [15] was inactive. Also, the result in assay [19], in assay [16] and in assay [18] was inactive. The results for the concentration at half-maximal activity (AC50) in assay [3], in assay [4] and in assay [17] were 37.4 µM (active), 14.4 µM (active) and 8.3 µM (active), respectively.
On to `CN/C(=N\[N+](=O)[O-])NCc1cnc(Cl)s1`, for which the outcome in assay [1], in [2], in assay [3], in [4], in assay [5] and in [6] was inactive. The call in [7], in [8], in [9], in assay [10], in assay [11] and in assay [12] was inactive. Moreover, the molecule was classed as inactive in [13], in assay [15], in [16], in [17] and in assay [18].
In the case of `CC(C)Nc1nc(Cl)nc(NC(C)C)n1`, the outcome in assay [1], in [2], in [3], in assay [4], in assay [5] and in assay [6] was inactive. Besides, the outcome in assay [7], in assay [8], in assay [9], in assay [10], in [11] and in assay [12] was inactive. Moreover, the call in assay [13], in [15], in assay [16], in assay [17] and in assay [18] was inactive.
Turning to `Nc1cnn(-c2ccccc2)c(=O)c1Cl`, the result in [1], in [2], in assay [3], in [4], in assay [5] and in [6] was inactive. The result in assay [7], in assay [8], in assay [9], in [10], in assay [11] and in assay [12] was inactive. Also, the outcome in [13], in [14], in assay [15], in [16] and in assay [17] was inactive.
`CCNP(=S)(OC)O/C(C)=C/C(=O)OC(C)C` (configuration not stated): the outcome in assay [1], in assay [2], in assay [3], in assay [4], in [5] and in assay [6] was inactive. Further, the molecule was called inactive in assay [7], in [8], in [9], in assay [10], in assay [12] and in [13]. For the same molecule, the result in assay [14], in assay [15], in assay [16], in assay [17] and in [18] was inactive.
